TDP1 cell CPT: DT40-hTDP1 cell growth loss with CPT; chicken DT40 Tdp1-/-;hTDP1 cells + 20 nM CPT, ATP luminescence, 48 h; Potency, µM (series often up to 46.2 µM), without a hit: at the top dose activity change, negative = growth inhibition, most hits filed as inhibitors; actives 12% (n = 420,000); AID 686979; also: potency is read from the fitted curve at half-maximal effect; nearly all actives have a fitted effect of over 55% in size
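Chicken DT40 Tdp1-/- cells stably complemented with human TDP1 were seeded at 400 cells/well in medium containing 20 nM camptothecin, exposed to pin-transferred compounds, and grown at 37 °C for at least 48 hr. Viability was read as ATP luminescence.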
DT40 TDP1 no CPT: qHTS for Inhibitors of human tyrosyl-DNA phosphodiesterase 1 (TDP1): qHTS in cells in absence of CPT. actives 15% (n = 420,000). DT40 Tdp1-/- hTDP1 cells, no CPT, ATP luminescence, 48 h. Potency, µM (doses to about 46.2 µM), inactives show at the top dose activity change, negative = growth inhibition, most hits filed as inhibitors; also: potency is read from the fitted curve at half-maximal effect; nearly all actives have a fitted effect of over 55% in size
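Seeded 400 DT40-hTDP1 cells/well (vehicle DMSO, no 20 nM CPT); pinned compounds; ≥48 hr at 37 °C; CellTiter-Glo luminescence as viability measure.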
HT1080-NT tox: kills 2HG-producing HT-1080-NT fibrosarcoma cells; HT-1080-NT fibrosarcoma viability, CellTiter-Glo ATP luminescence, 48 h; Potency, µM (titrated, usually from 46.1 µM), without a hit: top-dose activity, negative = less viability, hits mostly cytotoxic; actives 1.6% (n = 360,000);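 also: NT is the 2HG producing partner of a matched IDH1 knockdown line; potency is read from the fitted curve at half-maximal effect; 0% = DMSO-treated cells and -100% = media-only wells without cells; nearly all actives have a fitted effect of over 55% in size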
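Viability by CellTiter-Glo luminescence after 48 h compound exposure at 37C of HT-1080-NT cells (750/well, RPMI, 5% FBS). % activity scaled between DMSO wells and medium-only wells, then curve-fitted and categorized by curve class.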
12-LOX inh: blocks human arachidonate 12S-lipoxygenase; P18054; purified 12hLO, xylenol orange hydroperoxide absorbance; Potency, µM (top dose mostly 108 µM), without a hit: top-dose activity change, negative = inhibition, hits mostly inhibitors; actives 1.1% (n = 580,000); AID 1671190; also: potency is read from the fitted curve at half-maximal effect
Target sequence (P18054 whole entry, looked up): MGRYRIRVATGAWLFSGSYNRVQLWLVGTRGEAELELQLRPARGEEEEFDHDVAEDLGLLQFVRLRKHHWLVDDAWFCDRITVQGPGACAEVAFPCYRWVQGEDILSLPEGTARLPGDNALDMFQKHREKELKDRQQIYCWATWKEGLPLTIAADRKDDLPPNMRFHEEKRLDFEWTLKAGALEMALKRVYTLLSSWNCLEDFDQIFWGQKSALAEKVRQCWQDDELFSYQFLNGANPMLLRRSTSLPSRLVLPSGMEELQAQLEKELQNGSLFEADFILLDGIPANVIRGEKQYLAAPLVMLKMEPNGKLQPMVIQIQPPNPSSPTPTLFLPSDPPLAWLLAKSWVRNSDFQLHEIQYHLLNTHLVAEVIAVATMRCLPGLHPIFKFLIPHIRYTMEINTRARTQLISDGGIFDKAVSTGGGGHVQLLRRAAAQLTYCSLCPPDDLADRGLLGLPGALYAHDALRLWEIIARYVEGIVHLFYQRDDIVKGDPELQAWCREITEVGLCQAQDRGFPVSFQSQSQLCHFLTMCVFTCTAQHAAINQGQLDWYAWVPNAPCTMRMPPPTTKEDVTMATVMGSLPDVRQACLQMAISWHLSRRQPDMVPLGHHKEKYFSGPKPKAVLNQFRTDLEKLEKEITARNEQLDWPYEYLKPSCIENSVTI
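Purified human 12hLO (150 nM final) in 25 mM Hepes, 0.01% Triton X-100, pH 7.0 was preincubated 15 min at room temperature with compound. Then 40 uM arachidonic acid was added, 30 min. Hydroperoxide was read by Fe-XO absorbance ratio 573/405 nm.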
HT1080 IDH1KD tx: HT-1080 IDH1 knockdown cell toxicity (counter line) | Potency, µM (highest dose often 46.1 µM), for the others: at the top dose activity, negative = toxicity, actives largely listed as cytotoxic | AID 686971 | HT-1080 IDH1 knockdown viability, ATP luminescence, 48 h | actives 2% (n = 360,000);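 also: potency is read from the fitted curve at half-maximal effect; 0% = DMSO wells and -100% = cell-free medium wells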
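Luminescent ATP read-out (CellTiter-Glo, 10 min at room temperature) after 48 h compound exposure at 37 °C gave viability of IDH1-knockdown HT-1080 cells. Activity was normalised to DMSO and cell-free wells, then fitted as concentration-response curves.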
IL-1B inflam inh: inhibitors of inflammasome signaling (IL-1 beta secretion) | activity change, % at 57.5 µM | actives 4.7% (n = 360,000) | THP-1 LPS/ATP IL-1B secretion, AlphaLISA, 16 h; active compounds read low; in the data active = activity change below about -50%; inconclusive = mostly about -30% to -49%
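THP-1 cells pretreated 1 hr with compounds (up to 57.5 uM final), then stimulated with LPS (250 ng/mL final) plus ATP (1.25 mM final); secreted IL-1B measured by AlphaLISA after 16 hr, decreased signal indicating inhibition.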
The depositor's hits bear a star; ? = inconclusive; . = no result shown; [ ] = remark or other dose. The full list was thinned out, with hits kept by preference. Unless noted, calls follow the shape of the dose curve; as a rule, active = well fitted curve in the direction sought with a large enough effect; inconclusive = small, poorly fitted or top-dose-only effect, or another doubt; inactive = no such curve, though single readings can be large; an effect the other way counts as inactive or inconclusive. Unless noted, % is scaled to controls: 0 for no effect and ±100 for the full control effect.

SMILES	TDP1 cell CPT	DT40 TDP1 no CPT	HT1080-NT tox	12-LOX inh	HT1080 IDH1KD tx	IL-1B inflam inh
COC(=O)C(NC=O)C(O)(C#Cc1ccccc1)C(F)(F)F (stereo unspecified)	.	.	.	-25%	.	.
COCCn1c(C)cnc1CCNC(=O)c1ccc(OC)nc1	.	.	.	53%	.	.
COc1ccc(OC)c(CCNC(=O)C(C)n2nc(C)c3c(C)n(-c4ccc(C)cc4)nc3c2=O)c1 (stereo unspecified)	?	18µM*	-17%	1%	21µM*	7
Cc1ccc(/C=C(/C#N)c2ccc(C(F)(F)F)cn2)s1	.	.	.	5%	.	.
COc1ccccc1CNC(=O)c1cn(C)c(=O)c2cc(OC)c(OC)cc12	18µM*	21µM*	4%	0%	11%	21
O=C(CCC[C@H]1NC[C@@H]2C[C@H]1CN(Cc1ccccc1)C2)NCC1CCCCC1	.	.	.	-2%	.	.
CC(=O)Nc1ccc(Nc2cc(C)nc3c(-c4ccc(Cl)cc4)cnn23)cc1	18µM*	23µM*	-12%	41%	?	-7
O=C(Nc1cc(S(=O)(=O)N2CCOCC2)ccc1N1CCCC1)c1ccc(F)cc1	13µM*	?	11%	40µM*	9%	-22
CC(C)Oc1cccc(-c2cc(C(=O)N3CCN(c4ncccn4)CC3)c3ccccc3n2)c1	.	.	.	19%	.	.
O=C(Cn1nc2c(cc1=O)CCCC2)NC1CCCc2c1[nH]c1ccccc21 (stereo unspecified)	.	.	.	35µM*	.	.
O=c1cc(CN2CCN(c3cccc(Cl)c3)CC2)c2cc(O)c(-c3ccccc3)cc2o1	13µM*	18µM*	-3%	175%	0%	26
Cc1ccc(S(=O)(=O)N2CCCN(c3nc(-c4cccs4)nc4ccccc34)CC2)cc1	13µM*	?	.	.	.	.
O=C1NCC(=O)N2CCN(C3CCN(Cc4ccco4)CC3)CC12 (stereo unspecified)	.	.	.	63%	.	.
Cc1ccccc1NC(=O)c1cc(C(=O)c2cc(Cl)ccc2O)cn(-c2ccccc2C)c1=O	13µM*	23µM*	?	-13%	?	-8
Nc1nc(-c2ccc([N+](=O)[O-])cc2)cs1	-16%	-4%	-7%	?	-1%	4
CC(C)CCN1CC(C(=O)NCc2ccncc2)C2(CCOCC2)C1 (stereo unspecified)	.	.	.	76%	.	.
Cc1cnc(C2CCN(C(=O)Nc3ccccc3F)C2)n1C(C)C (stereo unspecified)	.	.	.	50%	.	.
O=C(NCc1nnc2n1CCN(Cc1cccc(Cl)c1)CC2)c1cccc(F)c1	5.2µM*	4.1µM*	.	-5%	.	.
O=C(C=Cc1ccccc1)c1cccs1	18µM*	16µM*	7%	-10%	-16%	-20
O=C(COc1ncnc2ccccc12)Nc1cc(Cl)ccc1Cl	.	.	.	-3%	.	.
Cc1csc2nc(-c3cccc(NC(=O)c4ccc(S(N)(=O)=O)cc4)c3)cn12	?	16µM*	.	-28%	.	.
Nn1c(SCc2ncc(-c3ccccc3)o2)nnc1-c1ccccc1F	.	.	.	6.3µM*	.	.
C[C@@H]1CN([C@@H](C)CO)S(=O)(=O)c2ccc(Br)cc2O[C@H]1CN(C)C(=O)C1CCC1	?	16µM*	6%	-5%	-8%	-17
COc1cc2c(cc1OC)CN(C(=O)CSc1nc(C)cc(C)c1C#N)CC2	23µM*	21µM*	0%	-5%	-9%	?
Cc1nnsc1C(=O)N[C@H]1CCN(C(=O)COCC(=O)O)[C@H](C(=O)N[C@H](CC(C)C)C(N)=O)C1	.	.	.	11%	.	.
SMILES	TDP1 cell CPT	DT40 TDP1 no CPT	HT1080-NT tox	12-LOX inh	HT1080 IDH1KD tx	IL-1B inflam inh
Cc1[nH]n2c(=O)cc(-c3ccc(Cl)cc3)nc2c1-c1ccccc1	0.65µM*	0.92µM*	.	40µM*	.	.
Cc1c(C(=O)OC(C)C)sc(NC(=O)C2c3ccccc3Oc3ccccc32)c1C(=O)OC(C)C	23µM*	23µM*	.	-20%	.	.
CC(C)CNc1ccc2c(n1)C(C)(C(=O)NCCc1cnc[nH]1)CN(Cc1ccccc1)C2 (stereo unspecified)	.	.	.	132%	.	.
Cc1nn(-c2ccc(F)cc2)c2sc(C(=O)OCC(=O)Nc3ccccc3OC(F)F)cc12	.	.	.	-29%	.	.
CCN(CC)S(=O)(=O)c1cccc(C(=O)N[C@H](C(=O)NCc2ccc(Cl)cc2)C(C)C)c1	23µM*	15µM*	-3%	4%	-20%	-23
COc1cccc2c1C(=O)C=C(C)C2=O	2.9µM*	4.6µM*	18µM*	?	?	-100*
CCOC(=O)C1CCN(C(=O)C2CCN(S(=O)(=O)c3ccc4c(c3)CC(C)N4C(C)=O)CC2)CC1 (stereo unspecified)	?	-26%	-1%	9%	-1%	17
O=C(NC12CC3CC(CC(C3)C1)C2)c1ccc([N+](=O)[O-])o1	23µM*	23µM*	?	0%	?	-63*
COC(=O)c1ccoc1COC(=O)CCc1c(C)c2ccc(OC)cc2oc1=O	.	.	.	-58%	.	.
O=C1NN=C(c2ccc(Br)cc2)CC1c1ccc(Cl)cc1 (stereo unspecified)	?	?	0%	40µM*	-14%	-85*
Cn1cc(-c2nc3cncnc3n(CCN)c2=O)c2ccccc21	23µM*	16µM*	.	10%	.	.
O=C(COC(=O)c1ccc(O)cc1O)N=c1sccn1Cc1ccccc1Cl	?	?	0%	-16%	0%	?
CC1=C(C(=O)N(C(C)C)C(C)C)CC(CC(=O)NCCCCc2ccccc2)C(=O)N1Cc1ccccc1 (stereo unspecified)	?	23µM*	2%	1%	-11%	0

Compound activity (PubChem BioAssay)
